Only some compounds are listed: those with a hit (about 3.1% of all), similar ones and a draw of the others.
TRb-SRC2 inh: disrupts binding of human TR beta to SRC2. 280,000 tested, 0.065% active. TRbeta-SRC2 peptide binding, fluorescence polarization; receptor liganded with 1 µM T3. Potency, µM (series often up to 106 µM), hits mostly inhibitors; also: nearly all actives have a fitted effect of over 50% in size
Target sequence (P10828 whole entry, looked up): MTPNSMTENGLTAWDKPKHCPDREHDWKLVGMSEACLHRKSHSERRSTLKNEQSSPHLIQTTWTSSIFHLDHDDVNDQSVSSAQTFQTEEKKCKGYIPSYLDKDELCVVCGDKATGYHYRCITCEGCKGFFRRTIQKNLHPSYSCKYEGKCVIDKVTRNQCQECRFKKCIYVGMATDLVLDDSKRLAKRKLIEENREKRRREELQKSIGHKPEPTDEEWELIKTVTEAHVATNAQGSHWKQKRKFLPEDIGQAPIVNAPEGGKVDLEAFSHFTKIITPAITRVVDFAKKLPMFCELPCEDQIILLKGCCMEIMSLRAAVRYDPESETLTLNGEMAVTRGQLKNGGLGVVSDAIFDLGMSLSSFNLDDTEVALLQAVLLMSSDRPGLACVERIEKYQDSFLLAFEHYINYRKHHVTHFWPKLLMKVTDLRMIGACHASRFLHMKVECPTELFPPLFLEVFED
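TRb LBD 0.6 uM + Texas Red SRC2 peptide 20 nM, 1 uM T3, Tris buffer w/ 5% DMSO; compound pinned, 5 h RT; FP read ex 555/em 632; normalized to unbound and bound controls.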
Tau fluor counter: counter-screen for tau fibril formation inhibitors | tau K18 P301L Alexa594 fluorescence, heparin fibrillization | Potency, µM (highest dose often 57.7 µM) | 280,000 tested, 0.93% active; also: nearly all actives have a fitted effect of over 55% in size
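Human tau K18 P301L (15 uM unlabeled, 0.24 uM Alexa 594-labeled) in 100 mM sodium acetate pH 7 with 20 uM heparin, 6 hr at 37 C. ThT 30 uM added, 1 hr ambient; Alexa 594 FP and total fluorescence read at 555/632 nm.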
Tau ThT inhib: blocks human tau fibril formation measured by thioflavin T; P10636; recombinant tau K18 P301L (four-repeat tau fragment), heparin-induced fibrillization, ThT fluorescence; Potency, µM (top dose mostly 57.4 µM), most hits filed as inhibitors; 270,000 tested, 2.1% active; also: nearly all actives have a fitted effect of over 55% in size
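Aggregation was driven by heparin (20 uM final) acting on recombinant tau […] bearing P301L in 100 mM sodium acetate pH 7; fibrils were detected with Thioflavin T.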
Tau FP inhib: blocks human tau fibril formation measured by polarization; AID 1468; K18 P301L tau heparin fibrillization, Alexa594 FP, 6 h; 280,000 tested, 0.39% active; Potency, µM (series often up to 57.7 µM), most hits filed as inhibitors; also: nearly all actives have a fitted effect of over 55% in size
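Steps: dispense K18 P301L tau (15 uM plus 0.24 uM Alexa 594 tracer, final) in pH 7 sodium acetate; add compound; add heparin (20 uM final); incubate 6 hr, 37 C; add ThT (30 uM final); after 1 hr ambient, read FP.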
TexasRed fluor: alters Texas Red total fluorescence, flagging assay interference; 280,000 tested, 0.29% active; TRb/SRC2 Texas Red total fluorescence interference; AID 1479; Potency, µM (top dose mostly 106 µM); active = well fitted curve in either direction with a large enough effect; inconclusive = small, poorly fitted or top-dose-only effect
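Flags fluorescent or light-absorbing compounds by total fluorescence, S + 2P, at 555 nm excitation and 632 nm emission. Mixture: 20 nM Texas Red SRC2 peptide, 0.6 uM human TRb LBD, 1 uM T3, 5% DMSO; compound exposure 5 h at ambient temperature.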
RGS12 GoLoco inh: RGS12 GoLoco-Gai1 interaction inhibition. Potency, µM (highest dose often 61.6 µM), actives largely listed as inhibitors. 230,000 tested, 0.44% active. Gai1:RGS12 GoLoco peptide FP, rhodamine, 10 min. P63096. AID 880; active = well fitted inhibition curve with a large enough effect, not every such curve was filed as active; inactive = no such curve, though single readings can be large or run the other way; also: nearly all actives have a fitted effect of over 30% in size
Target sequence (P63096 whole entry, looked up): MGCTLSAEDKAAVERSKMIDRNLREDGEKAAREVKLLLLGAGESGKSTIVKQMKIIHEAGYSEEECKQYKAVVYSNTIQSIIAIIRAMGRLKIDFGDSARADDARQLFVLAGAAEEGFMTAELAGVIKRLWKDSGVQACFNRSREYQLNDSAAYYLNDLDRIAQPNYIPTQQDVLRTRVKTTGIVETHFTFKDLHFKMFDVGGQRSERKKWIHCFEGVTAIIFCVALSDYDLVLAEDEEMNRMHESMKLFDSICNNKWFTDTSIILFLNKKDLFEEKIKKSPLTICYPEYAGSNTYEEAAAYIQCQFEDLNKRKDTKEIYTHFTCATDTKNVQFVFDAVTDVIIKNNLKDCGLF
Large screens that a line does not name were inactive; ! = not confirmed by another sample; [ ] = another dose, or the depositor's remark. Unless noted, calls follow the shape of the dose curve; as a rule, active = well fitted curve in the direction sought with a large enough effect; inconclusive = small, poorly fitted or top-dose-only effect, or another doubt; inactive = no such curve, though single readings can be large; an effect the other way counts as inactive or inconclusive.

COc1ccc(CCNC(=O)CCNS(=O)(=O)c2ccc3c(c2)CCN3C(C)=O)cc1OC	none
CCN1/C(=C/c2ccc3cc(C)ccc3[n+]2C)Sc2ccc3sccc3c21	Tau fluor counter 3.16µM[fluorescent], Tau ThT inhib 1.58µM
CCOC(=O)c1sc(NC(=O)CSc2nc(C)cc(C)c2C#N)c(C#N)c1C	none
Cc1[nH]n(-c2ccc([N+](=O)[O-])cc2)c(=O)c1C=NCCc1c(C)[nH]c2ccccc12	Tau fluor counter 22µM[quencher], Tau ThT inhib inconclusive, Tau FP inhib inconclusive
Cc1cc(C)cc(NC(=O)CSc2c(C(C)C)cnc3c2c(=O)n(C)c(=O)n3C)c1	none (no result: RGS12 GoLoco inh)
CC(C)n1c(O)c(N=Nc2ccc(Cl)c(C(=O)O)c2)c2ccccc21	Tau ThT inhib 16µM
N#C/C(=C\C1=C(N2CCOCC2)C(=C/c2cccc([N+](=O)[O-])c2)/CC1)C(=O)Nc1ccccc1F	Tau ThT inhib 2.24µM, Tau FP inhib inconclusive
Cc1[nH]n(-c2ccccc2)c(=S)c1C=Nc1ccc([N+](=O)[O-])cc1	Tau ThT inhib 25.1µM, Tau FP inhib inconclusive, RGS12 GoLoco inh 12.6µM
COc1ccc(N2CCN(CCCNC(=O)c3cc(Nc4ccc(OC)cc4OC)nc4ccccc34)CC2)cc1	Tau fluor counter 16µM[quencher], Tau ThT inhib 18µM (no result: RGS12 GoLoco inh)
COc1ccc(Nc2oc(COc3ccc(C)cc3)nc2C#N)cc1	Tau fluor counter inconclusive, Tau ThT inhib inconclusive
CCOC(=O)c1c(SCC(=O)Nc2cc(Cl)cc(Cl)c2)nc(=O)[nH]c1C	none (no result: RGS12 GoLoco inh)
COc1ccc(-c2nc(SCC(=O)Nc3ccccc3)c(-c3ccc(F)cc3)[nH]2)cc1OC	Tau fluor counter 7.08µM[quencher], Tau ThT inhib inconclusive, Tau FP inhib inconclusive (no result: RGS12 GoLoco inh)
COc1ccccc1NS(=O)(=O)c1cccc(C(=O)NN=C2CCCCCC2)c1	none
Cn1c(NCc2ccccc2O)nc2ccccc21	none
CCOC(=O)c1ccc(CC(=O)c2ccc(O)c(O)c2O)o1	Tau fluor counter inconclusive, Tau ThT inhib 16µM, Tau FP inhib 22µM
Cc1ccccc1Nc1nc(-c2sc(NC(=O)c3ccc([N+](=O)[O-])cc3)nc2C)cs1	Tau fluor counter 10µM[quencher], Tau ThT inhib 4µM
CCOC(=O)c1c(C)oc2nc(C)nc(NCCCN3CCN(c4cccc(C)c4)C(C)C3)c12 (stereo not drawn)	Tau ThT inhib inconclusive, TexasRed fluor 44.7µM[quencher] (no result: RGS12 GoLoco inh)
COc1ccc(/C=C2\CCCc3c2nc2ccccc2c3C(=O)O)cc1OC	Tau ThT inhib inconclusive, RGS12 GoLoco inh 25.1µM
N#CC1=C(N)N=C(SCc2cccc3ccccc23)C(C(N)=O)C12CCCCC2 (stereo not drawn)	Tau fluor counter inconclusive, Tau ThT inhib 20µM
O=C(CSc1nc(-c2cccs2)nc2cc(=O)[nH]n12)Nc1ccccc1F	none (no result: RGS12 GoLoco inh)
c1ccc(C2=NN(c3ccccc3)CC2)cc1	Tau fluor counter inconclusive, Tau ThT inhib inconclusive
CCOc1c(OC(C)=O)ccc(/C=C/c2ccc3cccc(OC)c3n2)c1[N+](=O)[O-]	Tau fluor counter inconclusive, Tau ThT inhib 5.6µM, Tau FP inhib inconclusive
Cc1ccc2nc(/C(C#N)=C\c3ccc(Oc4ccc(C(F)(F)F)cc4[N+](=O)[O-])cc3)[nH]c2c1	Tau fluor counter inconclusive, Tau ThT inhib inconclusive
CC1=NN(c2ccccc2)C(=O)/C1=C/C=C/c1ccccc1	Tau fluor counter inconclusive, Tau ThT inhib 16µM, Tau FP inhib inconclusive
CC#CCOC(=O)c1c(C)nc2sc3c(c2c1N)CCC(O)C3 (stereo not drawn)	none
CCC(C)c1ccc(NC(=S)NCCn2cc(Br)cn2)cc1 (stereo not drawn)	Tau fluor counter inconclusive
Cc1ccc(-c2[nH]c3ccccc3c2SCCNC(=O)c2ccc(S(=O)(=O)N3CCOCC3)cc2)cc1	Tau fluor counter 3.5µM[quencher]
COc1ccc(NC(=O)c2ccc(-c3ccccc3C(F)(F)F)o2)cc1	Tau fluor counter 25.1µM[quencher], Tau ThT inhib 25.1µM
CCOC(=O)/C(=C/c1ccc(N2CCC(c3ccccc3)=N2)cc1)C(C)=O	Tau fluor counter 15.8µM[quencher], Tau ThT inhib inconclusive
NC(=O)COC(=O)c1cc(-c2ccco2)nc2ccccc12	Tau ThT inhib inconclusive, Tau FP inhib inconclusive
O=C1NC2(O)C(=O)c3ccccc3C2(O)N1 (stereo not drawn)	none
CN1CCc2c(sc(/N=C/c3cccs3)c2C(N)=O)C1	Tau ThT inhib 14µM, Tau FP inhib inconclusive
Cn1c(N=NC(=O)c2ccccc2)c(O)c2ccccc21	Tau fluor counter inconclusive, Tau ThT inhib 13µM
O=C(NCCS(=O)CCNC(=O)C(F)(F)F)C(F)(F)F	none
Cc1ccc2nc(/C(C#N)=C/c3ccc(-c4cccc([N+](=O)[O-])c4)o3)[nH]c2c1	Tau fluor counter inconclusive, Tau ThT inhib 1.4µM
COc1ccc(/C=C(\C#N)c2nc3ccc(C)cc3[nH]2)cc1Oc1ccc(C(F)(F)F)cc1[N+](=O)[O-]	Tau ThT inhib inconclusive
Nc1ccccc1NC1CCCCC1	Tau fluor counter inconclusive, Tau ThT inhib 22µM
COc1ccc(-c2cc(C(=O)NCCc3ccc(S(N)(=O)=O)cc3)c3ccccc3n2)cc1	none
COc1ccc2cc(C(C)C(=O)O)ccc2c1 (stereo not drawn)	RGS12 GoLoco inh 28.2µM!
COC(=O)C1=C(C)NC(C)=C(C(=O)OC)C1c1ccc2ccccc2n1	none
CCN(CC)S(=O)(=O)c1ccc(C(=O)NCCN(C)C)cc1	none
CCOC(=O)c1c(CSC(=N)N)n(-c2ccc(Br)cc2)c2cc(Br)c(OC(C)=O)cc12	Tau fluor counter inconclusive, Tau ThT inhib 15.8µM, Tau FP inhib inconclusive
c1ccc2[nH]c(-c3ccnc4ccccc34)nc2c1	RGS12 GoLoco inh 25.1µM!
CN(CC(=O)Nc1ccc(N2CCOCC2)cc1)CC(=O)Nc1cccc(C#N)c1	none
CCSc1ncc(Cl)c(C(=O)Nc2c(C(=O)Nc3ccccc3)oc3ccccc23)n1	none (no result: RGS12 GoLoco inh)
CC/C(=C/c1sc2ccc(C)cc2[n+]1CCCS(=O)(=O)[O-])SC	TRb-SRC2 inh inconclusive, TexasRed fluor 45µM[fluorescent]
CCOc1ccccc1NC(=O)CN(CCc1ccccc1)S(=O)(=O)c1ccc(C)cc1	TexasRed fluor 0.032µM[quencher] (no result: RGS12 GoLoco inh)
O=C(C1=C[C@@H]2[C@H]3C(=O)N(c4ccccc4Cl)C(=O)[C@H]3[C@@H](C(=O)c3ccc(Cl)cc3)N2C=C1)c1ccccc1	Tau fluor counter inconclusive, Tau ThT inhib 22.4µM
O=C(Nc1ncccn1)c1cc([N+](=O)[O-])cc([N+](=O)[O-])c1	none
Cc1ccc(OCc2ccc(-c3nc(C#N)c(NCc4cccnc4)o3)o2)cc1	Tau fluor counter inconclusive, Tau ThT inhib inconclusive, Tau FP inhib inconclusive (no result: RGS12 GoLoco inh)
COc1cccc(NC(=O)c2cc3c(-c4ccc(Cl)cc4)nn(C)c3s2)c1	Tau fluor counter inconclusive, Tau FP inhib 16µM (no result: RGS12 GoLoco inh)
